SMN2 splice up: increases expression of the SMN2 splice variant; HEK293 SMN2-luciferase splicing reporter, luminescence, 30-36 h; 210,000 compounds, 2.8% hits; Potency, µM (doses to about 46.1 µM), without a hit: at the highest dose activity change, positive = activation, usual class: activators; further: % of control where 0% means no effect; nearly all actives have a fitted effect of over 55% in size
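HEK293 cells carry an SMN2 minigene-luciferase reporter in which exon 7 inclusion puts luciferase in frame. Cells were seeded at 2000 cells/well, attached for 10-12 hours, then exposed to compounds for 30-36 hours at 37C before ONE-Glo luminescence.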
Rab9 prom act: activates the Rab9 promoter; Potency, µM (titrated, usually from 9.22 µM), for the others: at the highest dose activation, negative = inhibition, hits mostly activators; 320,000 compounds, 2.8% hits; Huh7 Rab9 promoter-luciferase reporter, luminescence, 24 h; further: % of control where 0% means no effect; nearly all actives have a fitted effect of over 60% in size
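Rab9 promoter-driven luciferase in stably transfected Huh7 cells; 1500 cells/well rested 2 h, exposed to compound in DMSO for 24 h at 37 °C, 5% CO2. Luminescence read 10 min after adding luciferase reagent at ambient temperature.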
ELG1 genotoxic: inducers of genotoxicity in HEK293T ELG1-luciferase cells | HEK293T ELG1-luciferase reporter, luminescence, 16 h | AID 504466 | 330,000 compounds, 1.3% hits | Potency, µM (highest dose often 46 µM), without a hit: at the top dose activity change, positive = activation, actives largely listed as activators; further: % of control where 0% means no effect; nearly all actives have a fitted effect of over 60% in size
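Genotoxicity was scored as increased ELG1-luciferase reporter signal, measured by ONE-Glo luminescence (30 min, room temperature). Compound or vehicle exposure of the HEK293T reporter cells lasted 16 hr at 37°C.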
FLuc counter: counter-screen for miR-21 project: firefly luciferase inhibitors or activators; P08659; 360,000 compounds, 6.9% hits; purified FLuc, Km substrates, luminescence inhibition; AID 588342; Potency, µM (series often up to 57.5 µM), without a hit: at the highest dose activity change, negative = inhibition, actives largely listed as inhibitors;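 further: plate controls were vehicle for no effect and reference inhibitor for full effect; nearly all actives have a fitted effect of over 55% in size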
Target sequence (P08659 whole entry, looked up): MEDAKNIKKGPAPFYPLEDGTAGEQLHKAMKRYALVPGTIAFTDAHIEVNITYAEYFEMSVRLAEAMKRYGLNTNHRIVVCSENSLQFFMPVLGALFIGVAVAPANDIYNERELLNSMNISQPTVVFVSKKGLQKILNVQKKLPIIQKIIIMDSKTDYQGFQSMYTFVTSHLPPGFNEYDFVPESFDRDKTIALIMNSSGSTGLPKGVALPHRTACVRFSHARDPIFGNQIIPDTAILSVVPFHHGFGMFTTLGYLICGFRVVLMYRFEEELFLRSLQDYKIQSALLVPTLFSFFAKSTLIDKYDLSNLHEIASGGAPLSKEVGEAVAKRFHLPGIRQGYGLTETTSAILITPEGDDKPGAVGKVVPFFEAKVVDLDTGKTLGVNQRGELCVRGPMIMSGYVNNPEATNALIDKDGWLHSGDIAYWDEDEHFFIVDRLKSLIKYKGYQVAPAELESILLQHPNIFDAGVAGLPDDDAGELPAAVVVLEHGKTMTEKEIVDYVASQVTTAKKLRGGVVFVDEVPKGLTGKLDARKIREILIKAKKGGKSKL
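Purified P. pyralis luciferase, 10 nM final, with Km-level 10 uM D-luciferin and 10 uM ATP in 50 mM Tris acetate pH 7.5, 10 mM Mg acetate, 0.01% Tween-20, 0.05% BSA; 6-point qHTS titration about 60 µM downward; luminescence read.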
NPC1 promoter act: NPC1 promoter activation. Huh7 NPC1 promoter luciferase reporter, 24 h. 320,000 compounds, 2.4% hits. Potency, µM (top dose mostly 9.22 µM), for inactives: at the top dose activation, actives largely listed as activators; further: % of control where 0% means no effect; nearly all actives have a fitted effect of over 60% in size
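Compounds in DMSO were transferred onto Huh7 NPC1-luciferase reporter cells pre-incubated 2 h; after 24 h at 37 °C, Amplite reagent was dispensed and luminescence recorded 10 min later.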
Luc counter: counter-screen: inhibitors of Kinase-Glo firefly luciferase | Q27757 | Kinase-Glo luciferase, ATP luminescence, 8 min | Potency, µM (series often up to 38.3 µM), for the others: at the top dose activity change, negative = inhibition, usual class: inhibitors | 200,000 compounds, 0.28% hits | AID 1379; further: on the % scale 0 is the no-effect control and ±100 the full control effect; nearly all actives have a fitted effect of over 60% in size
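Kinase-Glo luciferase light output from ATP and luciferin was measured with 10 uM ATP, within the enzyme's linear range. Buffer: 50 mM imidazole pH 7.2, 50 mM KCl, 7 mM MgCl2, 0.01% Tween 20, 0.05% BSA; luminescence read after 8 min at ambient temperature.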
Numbers without * were called inactive; ? = inconclusive; nt = not tested or not shown; ! = not confirmed by another sample; [ ] = remark or other dose. This is a sample that favours compounds with a hit; in the whole collection about 7.5% have one here. The call rests on the fitted dose curve; in most records, active means well fitted curve in the direction sought with a large enough effect; inconclusive means small, poorly fitted or top-dose-only effect, or another doubt; inactive means no such curve, though single readings can be large; an effect the other way counts as inactive or inconclusive. Potency means the concentration at half of the fitted maximal effect.

SMILES	SMN2 splice up	Rab9 prom act	ELG1 genotoxic	FLuc counter	NPC1 promoter act	Luc counter
CCOC(=O)Cc1csc(NC(=O)Cc2ccccc2)n1	nt	1%	1%	-1%	-3%	-2%
N#CCCN1CCN(C(=S)c2ccc(-c3cccc(Cl)c3)o2)CC1	20%	?	?	19µM*	22%	-5%
CC1CCC(NC(=O)Cn2cnc3sccc3c2=O)CC1 (stereo unspecified)	nt	11%	5%	7%	0%	nt
COc1cccc(/C=N/NC(=O)c2cccc(N3CCCC3=O)c2)c1	nt	?	4.1µM*	9.5µM*	?	nt
CN(C)c1ccc(C2CC(c3c(O)n(C4CCCCC4)c(=O)[nH]c3=O)=Nc3ccccc3S2)cc1 (stereo unspecified)	nt	nt	nt	-13%	nt	nt
Cc1cc(C(=O)CSc2nncs2)c(C)n1-c1c(C)n(C)n(-c2ccccc2)c1=O	-8%	2%	8%	2%	-4%	-5%
O=S(=O)(c1ccc(N2CCOCC2)c(Cl)c1)N1CCOCC1	nt	-3%	-1%	-2%	-1%	nt
NCC1CCC(C(=O)O)CC1 (stereo unspecified)	1%	nt	nt	nt	nt	-7%
O=C(/C=C/c1ccco1)Nc1ccc(N2CCCC2)cc1	16µM*	2.8µM*	?	2.4µM*	3.5µM*	-9%
COC(=O)c1ccc(COc2ccc3c(C)c(C)c(=O)oc3c2C)o1	16%	?	7%	4.8µM*	?	-1%
C/C(=N\Nc1nnc(-c2ccccc2)c(-c2ccccc2)n1)c1cccc([N+](=O)[O-])c1	8%	0%	21µM*	13µM*	29%	-7%
Cc1cc(C)cc(NC(=O)Nc2ccc(NC(=O)c3ccccc3O)cc2)c1	nt	-4%	6%	-4%	4%	nt
CCN(CC)c1ccc(N=Nc2ncn[nH]2)cc1	13µM*	2.8µM*	?	12µM*	2.8µM*	-5%
COc1ccc(/C=N/N=C2/NC(=O)C(CC(=O)O)S2)cc1OS(=O)(=O)c1ccccc1 (stereo unspecified)	3%	-7%	1%	?	-1%	2%
CC1CCC2(CC1)NC(=O)N(CC(=O)NC1CCCCC1C)C2=O (stereo unspecified)	nt	nt	4%	nt	nt	nt
O=C(Cc1ccccc1)N/N=C/c1ccc2c(c1)OCO2	16µM*	4µM*	?	15µM*	2.5µM*	-1%
c1csc(-c2nnc(N3CCCCCC3)c3ccccc23)c1	nt	10%	1%	3µM*	4%	nt
O=C(COC(=O)c1ccccc1-n1cnnn1)c1ccccc1	nt	9%	11%	19µM*	8%	nt
O=C1N/C(=N\N=C\c2cccnc2)SC1Cc1ccc(SC(F)F)cc1 (stereo unspecified)	-66%	-12%	15%	11µM*	-10%	-2%
CN1C=CC(=C2C(=O)c3ccccc3C2=O)C=C1	13µM*	0.35µM*	2.9µM*	3µM*	0.45µM*	?
COc1ccc(-c2csc(NC(=O)CN3C(=O)C4CCCCC4C3=O)n2)c(OC)c1 (stereo unspecified)	nt	-5%	0%	?	5%	nt
Cc1cccc(-n2ncc3c(NCc4ccco4)ncnc32)c1	16µM*	?	?	12µM*	8%	0%
COc1cccc(OC)c1C(=O)Nc1ccc(S(=O)(=O)Nc2nccc(C)n2)cc1	3%	nt	nt	5%	nt	nt
Cc1c(NC(=O)c2cccnc2Cl)c(=O)n(-c2ccccc2)n1C	nt	0%	-2%	1%	-8%	nt
COc1cc(SC)ccc1C(=O)Nc1ccccn1	nt	0.79µM*	?	0.48µM*	0.79µM*	nt
SMILES	SMN2 splice up	Rab9 prom act	ELG1 genotoxic	FLuc counter	NPC1 promoter act	Luc counter
COc1n[nH]c(C(=O)Nc2nc3ccccc3s2)c1[N+](=O)[O-]	11µM*	?	16µM*	15µM*	?	-1%
CCc1ccc(Cn2c(CNS(=O)(=O)c3ccc4c(c3)CCCC4)nc3cccnc32)cc1	nt	nt	nt	-15%	nt	nt
NC(=O)COc1cccc2cccnc12	-1%	12%	3%	2%	0%	-2%
C=CCn1c(N/N=C/c2ccc(O)cc2)nc2ccccc2c1=O	-1%	30%	?	2.4µM*	-2%	-16%
COC(=O)c1cc(-c2ccc(OC)cc2)nc2nc(SC)[nH]c(=O)c12	nt	-1%	1%	5.4µM*	-5%	nt
COc1cccc(-c2nc(CS(=O)(=O)CC(=O)NCc3ccc(C)cc3)c(C)o2)c1	-20%	nt	nt	3%	nt	nt
Cc1ccc(NC(=O)c2oc3ccccc3c2NC(=O)c2ccc(F)c(F)c2)cc1	-4%	nt	nt	-3%	nt	nt
N#Cc1cccc(NC(=O)N2CCC3(CC2)CCN(C(=O)c2cnccn2)CC3)c1	-14%	nt	nt	nt	nt	0%
COc1ccc(C)cc1NC(=O)c1cc2c(s1)CCC2	?	?	13%	15µM*	1%	-5%
Cn1cccc1/C=N/NC(=O)Cc1cccs1	nt	14%	3%	-17%	9%	nt
COC(=O)C(Cc1ccc(OC(=O)c2ccc(C)cc2)cc1)N1Cc2ccccc2C1=O (stereo unspecified)	16µM*	?	9%	?	?	-1%
Cc1cc(OCc2cc(C(=O)N(C)C3CCOCC3)no2)cc(C)c1Cl	nt	4µM*	18%	21µM*	3.5µM*	nt
Cn1cc(CNC(=O)C2CCC(=O)N(Cc3ccc(Cl)cc3)C2)cn1 (stereo unspecified)	nt	-1%	0%[9.26 µM]	0%	-3%	nt
CCCOC(=O)c1ccc(NC(=O)COC)cc1	0%	6%	?	?	2%	18%
CC1=C(C(=O)OCc2ccccc2)C(c2cccc(F)c2)NC(=O)N1 (stereo unspecified)	nt	1%	-2%	3%	1%	nt
CCOCC(=O)Nc1cccc(Br)c1	6%	1%	3%	-39%	0%	2%
OCC1(C2=NOC(O)(C(F)(F)F)C2)CCCCC1 (stereo unspecified)	8%	10%	0%	0%	2%	-2%
CCOC(=O)CNC(=O)CSc1nc(-c2ccc(OC)cc2)ns1	6%	17%	0%	12µM*	5%	0%
CCOc1cc(/C=N/Nc2ccccc2Cl)ccc1OCC(=O)O	0%	0%	?	21µM*	12%	6%
COc1ccc(-c2ccc(CCC(=O)O)n2CC(=O)Nc2ccccc2C)cc1	nt	-4%	-2%	-3%	-4%	nt
O=C(COC(=O)CCC(=O)c1ccc2c(c1)OCCO2)NCc1ccc2c(c1)OCO2	8%	5%	10%	11µM*	-1%	1%
CC(C)N1C(=O)CN(C2CCCCCC2)C(=O)C1c1ccccc1F (stereo unspecified)	7%	?	?	-14%	3.5µM*	-2%

Screening data: PubChem, National Center for Advancing Translational Sciences (NCATS)
